Reference: PubChem BioAssay (NCATS)
Records with an inconclusive call do not appear. Calls of active or inactive are those of the source. The call rests on the fitted dose curve; in most records, active means well fitted curve in the direction sought with a large enough effect; inconclusive means small, poorly fitted or top-dose-only effect, or another doubt; inactive means no such curve, though single readings can be large; an effect the other way counts as inactive or inconclusive.

How the values were obtained:
[1] = system: Zika virus NS2B-NS3 protease; assay: Primary screen GU AMC qHTS for Zika virus inhibitors (AID 1347154); conditions: Zika NS2B-NS3 unlinked protease, AMC fluorogenic substrate; series mostly up to 54.1 µM;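 further: 0% = no-inhibitor control and -100% = no-enzyme control; nearly all actives have a fitted effect of over 70% in size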
Procedure, shortened: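 Fluorogenic AMC-substrate cleavage by noncovalent NS2B-NS3 protease complex (25 nM, pH 8.0 Tris buffer with Tween 20) followed for 15 minutes at room temperature (~20% conversion). Percent inhibition from ex340/em450 signal change, fitted by 4-parameter Hill equation.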

[2] = qHTS for inhibitors of adenylyl cyclases using a fission yeast platform: a pilot screen against the NCATS LOPAC library (AID 1347410);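 further: plate controls were DMSO vehicle for no effect and DPI positive control for full effect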; conditions: S. pombe CHP2027, fbp1-GFP fluorescence, 18 h, yeast expressing mammalian AC9 and human GNAS; series mostly up to 57.5 µM
Procedure, shortened: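 Inhibition of GNAS-stimulated AC9 activity in S. pombe was inferred from derepression of a PKA-repressed fbp1-GFP reporter, measured as cytometric fluorescence after 18 h at 30C with compounds at up to 57 µM.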

[3] = Validation qHTS assay for inhibitors of Activation Induced Cytidine Deaminase (AID): UDG Counterscreen signal (AID 1347427); conditions: biochemical UDG counterscreen, fluorescence signal; series mostly up to 115 µM; further: 0% is about no effect
Procedure, shortened: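 Fluorescence at 560 nm excitation, 665 nm emission reports UDG signal after 250 mM NaOH (2x) addition and 30 min. Enzymes (AID 1 uM, UDG 2 U/mL, at 4/3x) preincubated 10 min with compound, then 4 h with 4x 250 nM DJC20/DJC23 substrate at room temperature.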

[4] = biological target: Single-stranded DNA cytosine deaminase (Homo sapiens) (UniProt Q9GZX7); assay: Validation qHTS assay for inhibitors of Activation Induced Cytidine Deaminase (AID): AID signal (AID 1347429); conditions: Recombinant AID, FRET ssDNA deamination with UDG, fluorescence; series mostly up to 115 µM; further: on the % scale 0 is the no-effect control and ±100 the full control effect
Chain of Single-stranded DNA cytosine deaminase (Homo sapiens) (Q9GZX7 whole entry, looked up): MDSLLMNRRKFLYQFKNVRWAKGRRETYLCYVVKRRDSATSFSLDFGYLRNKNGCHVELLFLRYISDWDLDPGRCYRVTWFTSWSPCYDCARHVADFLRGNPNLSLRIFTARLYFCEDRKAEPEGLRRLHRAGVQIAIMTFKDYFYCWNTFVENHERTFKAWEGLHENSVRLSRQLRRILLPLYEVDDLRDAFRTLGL
Procedure, shortened: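 Steps: dispense AID with UDG; pin-transfer compound up to 114 uM final; add DJC20/DJC23 substrate and hold 4 hr at room temperature; add NaOH, hold 30 min; read FRET signal (540/590 nm).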

[5] = system: Zika virus NS2B-NS3 protease (unlinked complex); assay: Primary screen GU Rhodamine qHTS for Zika virus inhibitors: Unlinked NS2B-NS3 protease assay (AID 1347159); conditions: Recombinant ZIKV NS2B-NS3 protease, Rhodamine110 substrate fluorescence; series mostly up to 107 µM; further: on the % scale 0 is the no-effect control and ±100 the full control effect; nearly all actives have a fitted effect of over 60% in size
Procedure, shortened: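 In dose–response format, inhibition of unlinked protease (25 nM) was measured with 1.5 microM bis-peptide Rhodamine110 substrate. Aprotinin served as the intraplate control.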

[6] = qHTS to identify inhibitors of the type 1 interferon - major histocompatibility complex class I in skeletal muscle: primary screen against the NCATS Mechanism Interrogation Plate v5.0 (MIPE) Libary (AID 1347411); conditions: iHSKM cells + IFN-b, HiBiT-tagged MHC-I luminescence, 24 h; series mostly up to 45.8 µM;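 further: plate controls were vehicle for no effect and reference inhibitor for full effect; nearly all actives have a fitted effect of over 65% in size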
Procedure, shortened: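 Seed engineered human myoblasts (HLA-B HiBit) in medium without dexamethasone containing 4 ng/ml IFN-beta; after 1 hr add compound titrations (top 46 uM final). Incubate 24 hrs at 37 C, lyse 10 min with HiBiT reagent, read luminescence.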

[7] = qHTS to identify inhibitors of the type 1 interferon - major histocompatibility complex class I in skeletal muscle: primary screen against the NCATS Pharmaceutical Collection (AID 1347407); conditions: human skeletal muscle cells, IFN-b-induced MHC-I HiBiT luminescence, 24 h; series mostly up to 45.9 µM;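 further: luminescence of HiBiT knocked into endogenous HLA-B as interferon-induced MHC class I level; on the % scale 0 is the no-effect control and ±100 the full control effect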
Procedure, shortened: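 A qHTS format is used: 8-point, 1:5 compound series with 46 uM top final concentration, applied alongside 4 ng/ml IFN-beta to HLA-B*08:01-HiBiT knock-in myoblasts. Luminescence is measured after 24 h treatment.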

[8] = biological target: Protein phosphatase 1D (Homo sapiens) (UniProt O15297); assay: RapidFire Mass Spectrometry qHTS Assay for Modulators of WT P53-Induced Phosphatase 1 (WIP1) (AID 1347424); conditions: WIP1 dephosphorylation of phosphopeptide, RapidFire MS; series mostly up to 63 µM;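 further: amount of dephosphorylated VEPPL-S-QETFS peptide product formed by WIP1; plate controls were DMSO wells for no effect and GSK830371 inhibitor control at 10 µM for full effect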
Chain of Protein phosphatase 1D (Homo sapiens) (O15297 whole entry, looked up): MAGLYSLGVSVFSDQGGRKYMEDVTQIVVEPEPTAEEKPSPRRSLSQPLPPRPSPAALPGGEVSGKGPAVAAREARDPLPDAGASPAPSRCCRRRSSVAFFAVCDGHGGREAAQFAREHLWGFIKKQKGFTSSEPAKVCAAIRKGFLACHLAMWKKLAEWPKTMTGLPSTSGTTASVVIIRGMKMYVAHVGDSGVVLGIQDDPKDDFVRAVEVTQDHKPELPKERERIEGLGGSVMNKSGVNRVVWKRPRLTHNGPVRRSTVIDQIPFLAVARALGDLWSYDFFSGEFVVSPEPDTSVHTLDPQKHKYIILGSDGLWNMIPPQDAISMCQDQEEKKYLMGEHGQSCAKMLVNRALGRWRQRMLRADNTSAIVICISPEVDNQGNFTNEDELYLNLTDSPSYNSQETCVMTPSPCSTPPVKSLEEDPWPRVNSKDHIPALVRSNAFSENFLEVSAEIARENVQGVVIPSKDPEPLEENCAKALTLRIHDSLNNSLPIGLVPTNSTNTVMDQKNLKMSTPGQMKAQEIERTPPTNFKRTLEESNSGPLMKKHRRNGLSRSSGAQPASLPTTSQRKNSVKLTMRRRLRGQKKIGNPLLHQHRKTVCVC
Procedure, shortened: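 RapidFire mass spectrometry measured dephosphorylated peptide after 5 min room-temperature reaction of 2 uM VEPPL-pS-QETFS with 10 nM WIP1 (50 mM Tris-HCl pH 7.5, 30 mM MgCl2, 0.1 mM EGTA, BSA), following 1 hr compound preincubation; 1 uM isotope-labelled product standard.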

[9] = biological target: Protein phosphatase 1D (Homo sapiens) (UniProt O15297); assay: Rhodamine-PBP qHTS Assay for Modulators of WT P53-Induced Phosphatase 1 (WIP1) (AID 1347425); conditions: recombinant WIP1, Rhodamine-PBP phosphate fluorescence, real-time; series mostly up to 57.5 µM; further: % of control where 0% means no effect
Procedure, shortened: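 WIP1 (5 nM final) was preincubated with compound for 1 hour at room temperature. It then dephosphorylated 10 uM VEPPL-pS-QETFS peptide in Tris-HCl pH 7.5 with 30 mM MgCl2. Released Pi was detected by 10 uM Rh-PBP fluorescence (ex 525/em 598 nm) read at 1-min intervals for 11 min, as delta f1 - f0.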

[10] = Primary qHTS for inhibitors of La Crosse Virus (LACV) - induced cell death in SH-SY5Y cells (AID 1508616); conditions: SH-SY5Y LACV cytopathicity rescue, ATP luminescence, 6 d; series mostly up to 4.29 µM;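 further: top concentration of the series differs between compounds; 0% = infected DMSO wells and 100% = uninfected DMSO wells; higher means more rescue of cells from virus-induced death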
Procedure, shortened: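 SH-SY5Y, 6000 cells/well; cpd via pin tool in DMSO; LACV 0.01 MOI; 6 d 37C 5% CO2; ATPLite, 5 min RT; luminescence normalized to ±virus DMSO controls.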

[11] = system: Zika virus NS2B-NS3 protease (linked construct); assay: Primary screen NINDS Rhodamine qHTS for Zika virus inhibitors (AID 1347160); conditions: purified NS2B-NS3 protease, Rhodamine110 substrate fluorescence; series mostly up to 57.1 µM; further: on the % scale 0 is the no-effect control and ±100 the full control effect; nearly all actives have a fitted effect of over 55% in size
Procedure, shortened: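 Each compound, titrated, sat 15 min with 25 nM linked protease before 1.5 microM Rhodamine110 substrate went in. Fluorescence gain over the next 15 min, in pH 8.0 Tris with Tween 20, gave Hill-fitted curves.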

C=CCc1cccc(C=NNC(=O)CN2CCN(Cc3ccccc3)CC2)c1O
inactive: Potency [1] | outcome [2] | outcome [3] | outcome [4]

COc1nccc(-c2c(-c3ccc(F)cc3)ncn2C2CCC(O)CC2)n1 (centres undefined)
inactive: Potency [1] | Potency [5] | Potency [6]

O=C1C(c2c(O)[nH]c3ccccc23)=Nc2ccccc21
inactive: Potency [1] | Potency [5] | Potency [6]

NC[C@H]1O[C@H](O[C@@H]2[C@@H](O)[C@@H](O[C@H]3O[C@H](CO)[C@@H](O)[C@H](N)[C@@H]3O)[C@H](N)C[C@@H]2N)[C@H](O)[C@@H](O)[C@H]1O
inactive: Potency [1] | Potency [6]

COc1ccnc(CS(=O)c2nc3ccc(OC(F)F)cc3[nH]2)c1OC (centres undefined)
inactive: Potency [1] | outcome [7] | Potency [6] | Potency [8] | outcome [9] | outcome [10]

COC(=O)N1CCN(Cc2cccc(NC(=O)Nc3ccc(C)nc3)c2F)CC1
inactive: Potency [1] | Potency [5] | Potency [6]

CC[C@H](CC#N)OC(=O)N[C@@H](C)c1cccc(NC(=O)Nc2ccc(-c3cnco3)c(OC)c2)c1
inactive: Potency [1] | Potency [11]

C[C@@]1(c2cc(-c3cncnc3)c(F)cc2F)CCSC(N)=N1
inactive: Potency [1] | Potency [5] | Potency [6]

OC[C@H]1O[C@@H](OCCc2ccc(O)cc2)[C@H](O)[C@@H](O)[C@H]1O
inactive: Potency [1] | outcome [7] | Potency [8] | outcome [9] | outcome [10]

CN[C@@H](C)[C@H]1[C@H](O)C[C@@]2(C)[C@@H]3CC[C@H]4C(C)(C)[C@@H](NC)CC[C@@]45C[C@@]35CC[C@]12C
inactive: Potency [1] | activity change, negative = inhibition [5] 119% [at 19.1 µM] | activity change, negative = inhibition [6] 36.7% [at 8.44 µM]

O=c1[nH]nc(OCCCc2ccc(Cl)cc2)c(NCc2cccnc2)c1Br
inactive: Potency [1] | Potency [11] | Potency [6]

NCc1c[nH]c(=S)n1[C@H]1CCc2c(F)cc(F)cc2C1
inactive: Potency [1] | Potency [6]
